According to PubChem BioAssay (Tox21):
Inconclusive results are not listed. Where a call stands in place of a potency, no number is given. The source made the active and inactive calls. Calls come from the whole dose curve; as a rule, active = well fitted cell-killing curve with a large enough effect in the repeat runs; inconclusive = weak or mixed curves, or effect the other way; inactive = flat fitted curve, though single readings scatter.

test: cAMP Responsive Elements (CRE) small molecule agonists, cell-based qHTS assay: qHTS cell viability counter screen (AID 2060914); conditions: CRE-bla HEK293T viability, CellTiter-Glo luminescence, 5 h; series mostly up to 92.4 µM;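 note: viability read after 3 h of compound exposure; nearly all actives have a fitted effect of over 50% in size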
How it was run: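 CRE-bla HEK 293T cells, plated 18 h at 37 °C, were exposed to compounds for 3 h at 37 °C/5% CO2. Viability was then measured in the same wells by CellTiter-Glo luminescence after 30 min at room temperature.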

Row | SMILES | Potency | activity change, negative = cytotoxicity
1 | CCCCCCCCCCCCN | inactive | –
2 | O=C(O)c1cccc(C(=O)O)n1 | inactive | –
3 | O=[N+]([O-])c1ccc(NCCO)c(OCCO)c1 | inactive | –
4 | CCCCCCCCCCCC(=O)OC[C@@H](O)[C@H]1OC[C@H](OCCO)[C@H]1OCCO | inactive | –
5 | OC(CCN1CCCCC1)(c1ccccc1)C1CC2C=CC1C2 (stereo not given) | inactive | –
6 | CCCOc1ccccc1-c1nc2n[nH]nc2c(=O)[nH]1 | inactive | –
7 | CC(=O)c1ccc2c(c1)[C@H](NC(=O)c1ccc(F)cc1)[C@@H](O)C(C)(C)O2 | inactive | –
8 | C[N+]1(C)CCC(=C(c2ccccc2)c2ccccc2)CC1 | inactive | –
9 | NS(=O)(=O)c1ccccc1OC(F)(F)F | inactive | –
10 | CN(C)Cc1ccccc1 | inactive | –
11 | C=C[Si](C)(C)Cl | – | -1.19% [at 8.39 µM] (inactive)
12 | C=CCN1CCc2nc(N)sc2CC1 | inactive | –
13 | N[C@@H](C(=O)N[C@@H]1C(=O)N2C(C(=O)O)=C(Cl)CS[C@H]12)c1ccccc1 | – | 8.3% [at 8.39 µM] (inactive)
14 | COC(=O)C1=C(C)NC(C)=C(C(=O)OCCCN2CCC(c3ccccc3)(c3ccccc3)CC2)C1c1cccc([N+](=O)[O-])c1 (stereo not given) | inactive | –
15 | O=C(O)c1[nH]n(-c2ccc(S(=O)(=O)O)cc2)c(=O)c1N=Nc1ccc(S(=O)(=O)O)cc1 | inactive | –
16 | COC(=O)c1cccc(C(=O)OC)c1 | inactive | –
17 | COc1cccc(CCc2ccccc2OCC(CN(C)C)OC(=O)CCC(=O)O)c1 (stereo not given) | inactive | –
18 | CC(C)(C)C(=O)C(Oc1ccc(Cl)cc1)n1ccnc1 (stereo not given) | inactive | –
19 | N=C(N)c1ccc(OCCCOc2ccc(C(=N)N)cc2)cc1 | inactive | –
20 | CC[C@H](C)[C@H](N)C(=O)O | inactive | –

Row | SMILES | Potency | activity change, negative = cytotoxicity
21 | CC(C)OC(=O)c1ccccc1C(=O)OC(C)C | inactive | –
22 | COc1cccc(O)c1 | inactive | –
23 | CCCCCCCCC/C=C/CC1CC(=O)OC1=O (stereo not given) | inactive | –
24 | O=C[C@H](O)[C@@H](O)[C@H](O)[C@H](O)CO | inactive | –
25 | Nc1ccc(-c2ccc(F)cc2)cc1 | inactive | –
26 | CC1(C)SC(C)(C)SC(C)(C)S1 | inactive | –
27 | CN1CN(C)CN(C)C1 | inactive | –
28 | Cc1nn(C)c(Oc2ccccc2)c1/C=N/OCc1ccc(C(=O)OC(C)(C)C)cc1 | inactive | –
29 | CCOc1nc2cccc(C(=O)O)c2n1Cc1ccc(-c2ccccc2-c2nn[nH]n2)cc1 | inactive | –
30 | CC(CN)CC(C)(C)CCN (stereo not given) | inactive | –
31 | CCCCCCCC(=O)Oc1c(Br)cc(C#N)cc1Br | inactive | –
32 | OCc1ccccc1 | inactive | –
33 | O=C(O)c1ccccc1 | inactive | –
34 | CCc1cccc(N(C)C(N)=Nc2cccc3ccccc23)c1 | inactive | –
35 | Nc1cccnc1N | inactive | –
36 | CCCCCCCCCCCCCCOS(=O)(=O)O | inactive | –
37 | O=[N+]([O-])c1ccccc1C(F)(F)F | inactive | –
38 | O=C1CCCCCCCCCCCC(=O)OCCO1 | inactive | –
39 | CCN(CC)CCNC(=O)COc1ccc(OC)cc1 | inactive | –
40 | O=[N+]([O-])c1ccc(O)cc1C(F)(F)F | inactive | –
